This is one part of a sample in which hits are shown more often than they occur.
LASV entry inh – Lassa virus entry inhibition; Lassa virus pseudotype entry inhibition, cell reporter; Potency, µM (top dose mostly 37.9 µM), for the others: at the top dose activity change, negative = inhibition, actives largely listed as inhibitors; 300,000 compounds, 1.2% hits; AID 540256; calls by dose curve; tested in HEK293 cells; also: potency is read from the fitted curve at half-maximal effect; % is scaled to controls: 0 for no effect and ±100 for the full control effect; nearly all actives have a fitted effect of over 50% in size
AMA1-RON2 inh – AMA1-RON2 (P. falciparum) interaction inhibition. 360,000 compounds, 0.2% hits. AlphaScreen AMA1-biotinylated RON2 peptide binding. AID 720542. Potency, µM (highest dose often 58.2 µM), for the others: top-dose activity change, negative = inhibition, actives largely listed as inhibitors; active = well fitted inhibition curve with a large enough effect; inconclusive = small, poorly fitted or top-dose-only effect; inactive = no such curve, though single readings can be large or run the other way;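 also: potency is read from the fitted curve at half-maximal effect; 0% = vehicle wells and -100% = peptide control; nearly all actives have a fitted effect of over 45% in size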
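AMA1 (3D7) with his tag at 25 nM final met compounds first, then biotinylated RON2 peptide at 25 nM; detection used donor plus acceptor beads, 10 µg/mL apiece, read by AlphaScreen after 30 min at room temperature.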
Cycloheximide cs – counter-screen hit for Shiga toxin inhibitors, cycloheximide. cell reporter, cycloheximide protein synthesis inhibition counterscreen. max response, %. 300,000 compounds, 12% hits. AID 2314; in the data active = max response mostly above about 13%, no sharp cut-off; inactive = mostly below about 14%; also: read at 38.3 µM for the half of the compounds with a filed dose; 0% is about no effect
Marburg entry inh – blocks Marburg virus binding to or entry into cells; Marburg virus pseudotyped entry inhibition, cell reporter; Potency, µM (highest dose often 37.8 µM), inactives show at the top dose activity change, negative = inhibition, most hits filed as inhibitors; 300,000 compounds, 1.8% hits; AID 540276; calls by dose curve; tested in HEK293 cells; also: potency is read from the fitted curve at half-maximal effect; % is scaled to controls: 0 for no effect and ±100 for the full control effect
Shiga inhibitor – Shiga toxin inhibition | Vero cells, Shiga toxin protein synthesis inhibition reporter | inhibition, % at 38.7 µM | 290,000 compounds, 9.2% hits | AID 2315; in the data active = inhibition mostly above about 28%, no sharp cut-off; inactive = mostly below about 43%; also: 0% is about no effect
Starred values were filed as active, the others as inactive; u = inconclusive; x = not tested or not shown; + = active, no number; [ ] = another dose, or the depositor's remark.

SMILES	LASV entry inh	AMA1-RON2 inh	Cycloheximide cs	Marburg entry inh	Shiga inhibitor
CC1=C(c2ccc(C)cc2)S(=O)(=O)NC1=NCc1cccc(F)c1	-18%[46.1 µM]	x	x	-29%[46.1 µM]	x
O=C(N/N=C/c1c(O)ccc2ccccc12)Nc1ccccc1	x	67%	x	x	x
COc1ccc(Cl)cc1NC(=O)Cn1c(=O)n2nc(-c3ccccc3)nc2c2ccccc21	9%[46.1 µM]	x	x	u	x
O=C(CC(C(=O)O)c1cccc(Cl)c1)c1ccccc1 (centres undefined)	x	7%	1	x	-3
O=C1COc2ccc(S(=O)(=O)CCC(=O)NC3CCCCC3)cc2N1	-2%[46.1 µM]	6%	6	3%[46.1 µM]	-2
CC(C)CN(CCCNC(=O)c1cn(C)c2ccc(S(=O)(=O)N(C)C3CCCCC3)cc2c1=O)CC(C)C	16%[46.1 µM]	x	x	4%[46.1 µM]	x
COc1ccc(Br)cc1C(=O)NC(=S)Nc1ccc(CN2CCOCC2)cc1	5%[46.1 µM]	-13%	10	u	3
NC(=O)COc1ccc2cc(-c3ccccc3)c(=O)oc2c1	x	0%	32*	x	62*
O=C(Nc1ccc(NC(=O)c2ccccc2O)cc1)Nc1ccc(F)cc1F	11%	-7%	-2	-3%	6
N#CC1C(=O)NC(=O)CC12CCCCC2 (centres undefined)	-8%	15%	x	-9%	x
O=c1sc2ccccc2n1COc1ccc(Cl)cc1	5%	83%	35*	20%	72
COc1cc(C2CC(=O)Nc3cc(C)c(C)cc32)cc(OC)c1OC (centres undefined)	u	0%	-4	-22%	21
COc1ccc(NC(=O)Nc2cccc3ccccc23)c(OC)c1	x	-18%	-1	x	-3
Cc1nnc(NC(=O)CSc2ncnc3c2cnn3-c2ccccc2C)s1	0%	0%	2	-20%	2
O=c1c(Cl)c(Nc2cccc(Cl)c2)cnn1-c1nc2ccccc2s1	u	-13%	88*	u	69*
Cc1nnnn1/C(=C\c1ccccc1)C(=O)OCC(=O)N(C)C1CCS(=O)(=O)C1 (centres undefined)	-1%	-9%	-3	-30%[46.1 µM]	4
COC(=O)c1ccc(COC(=O)[C@@H]2CC(O)CN2S(=O)(=O)c2ccccc2[N+](=O)[O-])cc1 (some centres undefined)	-26%	-5%	x	18%	x
CN=C(c1ccc(C)cc1)n1c(=S)nc(-c2ccc(C)cc2)n(C)c1=S	17%	-9%	43*	-14%[46.1 µM]	85*
CCCn1c(SCC(=O)NCc2ccco2)nc2c1c(=O)n(C)c(=O)n2C	0%	-16%	-1	15%	-8
Cc1ccc(-c2csc(NC(=O)c3ccco3)n2)cc1C	u	-15%	34*	u	149*
COc1ncccc1-c1nnn(-c2ccccc2)n1	x	-1%	43*	x	55*
CSc1cccc(NC(=S)N(CCN(C)C)C(C)c2ccncc2)c1 (centres undefined)	x	-7%	-3	x	-6
COC(=O)c1ccccc1NC(=O)/C=C/c1ccco1	u	-27%	38*	1%	53*
COc1cccc(NC(=O)c2cccnc2)c1	1%	8%	32*	19%	31
O=C(Nc1nccs1)c1cc2sccc2n1Cc1ccc(F)cc1	-1%	19%	18*	u	28
SMILES	LASV entry inh	AMA1-RON2 inh	Cycloheximide cs	Marburg entry inh	Shiga inhibitor
CCc1nnc(NC(=O)C2CCCCC2)s1	17%	-2%	39*	-3%	13
CCCCOc1ccc(S(=O)(=O)Nc2ccc(-c3ccc(N4CCC(C)CC4)nn3)cc2)cc1	14%[46.1 µM]	x	x	x	x
Nc1ccccc1Nc1cc(-c2cccc(Cl)c2)nn1-c1ccccc1	20%	u	20*	-11%	+
Cc1ccc(NC(=O)c2cccc(NC(=O)/C=C/c3ccco3)c2)cc1C	-5%	-6%	57*	u	137*
CC1Cc2cc(/C(O)=C3/C(=O)C(=O)N(CCCn4ccnc4)C3c3ccc(F)cc3)ccc2O1 (centres undefined)	3%[46.1 µM]	10%	21*	19%[46.1 µM]	63
CCc1ccc(C(=O)COC(=O)c2cncc(Br)c2)cc1	7%	19%	40*	28%[46.1 µM]	33
COc1ccnc(N2CCN(c3ccccc3)CC2)c1C#N	12%	27%	29*	-10%	40*
COc1cccc(NC(=S)NCCc2ccccn2)c1	x	75%	27*	x	39*
O=C(NC(=S)Nc1cccc(NC(=S)NC(=O)c2ccccc2)c1)c1ccccc1	-15%[46.1 µM]	48%	x	u	x
CNC(=O)C1CCC(Cn2c(=O)c3sccc3n(CC(=O)Nc3ccc(C)c(F)c3)c2=O)CC1 (centres undefined)	23%[46.1 µM]	x	x	x	x
O=C1SC(SCc2ccccc2)=N/C1=C\c1ccc(C(=O)O)cc1	2%	11%	-1	16%[46.1 µM]	-7
